Screening data from PubChem.
Compounds with a hit are over-represented: about 12% of the library has one in this group of screens.
HP1b chromo inh: HP1-beta chromodomain-methylated histone interaction inhibition. actives 0.56% (n = 390,000). AlphaScreen HP1-beta / biotin-H3K9me3 peptide binding. P83916. Potency, µM (highest dose often 114 µM), for the others: at the highest dose activity change, negative = inhibition, hits mostly inhibitors; note: nearly all actives have a fitted effect of over 70% in size
Target sequence (P83916 whole entry, looked up): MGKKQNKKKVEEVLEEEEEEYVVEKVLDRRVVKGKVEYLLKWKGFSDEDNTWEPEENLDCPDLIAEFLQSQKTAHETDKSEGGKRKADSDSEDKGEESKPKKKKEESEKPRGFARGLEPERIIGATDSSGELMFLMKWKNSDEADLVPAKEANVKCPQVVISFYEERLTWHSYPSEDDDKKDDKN
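Compound inhibition of the preformed complex between 50 nM HP1-beta and 50 nM biotinylated H3K9me3 peptide was read by AlphaScreen. Buffer was PBS pH 7.4 with 0.01% Tween-20. Incubations ran 30 min at room temperature, with 10 ug/mL donor/acceptor beads.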
JMJD2A Tudor: inhibitors of human JMJD2A Tudor domain | actives 4.4% (n = 390,000) | Potency, µM (series often up to 114 µM), inactives show at the top dose activity change, negative = inhibition, actives largely listed as inhibitors | O75164 | AlphaScreen JMJD2A-Tudor / H3K4me3 peptide binding; note: % is set by controls: 0 for no effect and ±100 for the full control effect; nearly all actives have a fitted effect of over 50% in size
Sfp PPTase inh: blocks B. subtilis Sfp PPTase activity. Q9F4F7. Biochemical Sfp PPTase activity, qHTS. Potency, µM, for the others: largest response in the series, negative = inhibition, actives largely listed as inhibitors. actives 3.5% (n = 310,000);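 note: the enzyme is Sfp with the accession as filed and its product quenches rhodamine fluorescence; 0% = enzyme reaction without inhibitor and -100% = no enzyme wells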
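With Hepes-Na pH 7.6 buffer containing 10 mM MgCl2, Sfp (15 nM) modified BHQ-2-YbbR (12.5 uM) using rhodamine-CoA (5 uM). Two reads 30 minutes apart at 525/598 nm yielded each well's rate.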
G9a block: G9a (human) methyltransferase inhibition; actives 8.8% (n = 350,000); Potency, µM (doses to about 102 µM), for the others: top-dose activity, negative = inhibition, hits mostly inhibitors; Q96KQ7; G9a H3K9 monomethylation, AlphaScreen, 2 h; AID 504332; note: % is set by controls: 0 for no effect and ±100 for the full control effect; nearly all actives have a fitted effect of over 75% in size
Target sequence (Q96KQ7 913-1193 limits assumed): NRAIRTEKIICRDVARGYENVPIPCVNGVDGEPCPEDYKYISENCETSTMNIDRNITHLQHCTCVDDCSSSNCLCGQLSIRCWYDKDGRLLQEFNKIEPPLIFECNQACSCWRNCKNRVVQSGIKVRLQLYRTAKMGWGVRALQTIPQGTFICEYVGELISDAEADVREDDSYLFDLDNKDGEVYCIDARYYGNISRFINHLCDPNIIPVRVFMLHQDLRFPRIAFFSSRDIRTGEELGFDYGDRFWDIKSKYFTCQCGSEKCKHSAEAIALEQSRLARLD
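Signal arises when biotinylated H3K9 peptide, once monomethylated, bridges streptavidin donor and antibody-captured acceptor beads. Enzyme at 20 nM was preincubated 15 min with test compounds; peptide 500 nM and SAM 20 uM then reacted for 2 h.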
TDP1 block: TDP1 (human) enzyme inhibition; Q9NUW8; recombinant TDP1, AlphaScreen DNA substrate cleavage; Potency, µM (doses to about 130 µM), for inactives: at the highest dose activity change, negative = inhibition, usual class: inhibitors; actives 0.28% (n = 350,000); AID 485290; note: % is set by controls: 0 for no effect and ±100 for the full control effect; nearly all actives have a fitted effect of over 40% in size
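Tdp1 1 nM final; 15 min RT w/ cpd; substrate 15 nM, 5 min; beads 10 ug/ml, 10 min; AlphaScreen read. Neg ctrl: no enzyme.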
BAZ2B inh: blocks human BAZ2B | Q9UIF8 | AlphaScreen BAZ2B-H3K14Ac peptide displacement | Potency, µM (doses to about 114 µM), inactives show at the top dose activity change, negative = inhibition, most hits filed as inhibitors | actives 4.4% (n = 360,000) | AID 504333; note: % is set by controls: 0 for no effect and ±100 for the full control effect; nearly all actives have a fitted effect of over 60% in size
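BAZ2B 50 nM plus b-H3(5-23)K14Ac 50 nM, PBS pH 7.4/0.01% Tween-20, 30 min RT; compound added (max 110 uM), 30 min RT; streptavidin donor/Ni-chelate acceptor beads 10 ug/mL final, 20 min dark; AlphaScreen read.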
* marks the source's active call; other numbers are inactive results; u = inconclusive; x = no result shown; [ ] = another dose, or the depositor's remark. Calls come from the whole dose curve; as a rule, active = well fitted curve in the direction sought with a large enough effect; inconclusive = small, poorly fitted or top-dose-only effect, or another doubt; inactive = no such curve, though single readings can be large; an effect the other way counts as inactive or inconclusive. Potency is the fitted concentration of half-maximal effect.

SMILES	HP1b chromo inh	JMJD2A Tudor	Sfp PPTase inh	G9a block	TDP1 block	BAZ2B inh
COc1ccc2[nH]c3c(=O)n(Cc4ccc(C(=O)N5CCCC5)cc4)c(=S)[nH]c3c2c1	u	6.31µM*	7.6%	7.94µM*	0.0%	-20.6%
CCOc1ccc(CCNC(=O)c2cc(S(=O)(=O)N3CCOCC3)ccc2C)cc1OCC	10.6%	-20.0%	x	-39.2%	x	-0.5%
COc1cccc(-n2nnc3c(sc4nc(C)cc(C)c43)c2=O)c1	14.6%	-10.7%	x	-21.6%[59 µM]	0.0%	-0.5%
COc1ccc(C(=O)Nc2ccc(-c3nc4ccccc4s3)c(Cl)c2)cc1Cl	38.8%	-8.6%	x	-6.5%[59 µM]	-4.2%	-0.8%
COC(=O)/C(=C/Nc1ccccc1)[N+](=O)[O-]	51.2%	-11.9%	3.8%	-2.3%[2.33 µM]	1.6%	4.5%
CCc1nnc(SCC(=O)Nc2ccccc2Cl)nc1CC	28.5%	5.2%	8.0%	-30.7%	0.0%	13.2%
COc1ccc(C2C3=C(CC(C)(C)CC3=O)Oc3ncn(Cc4ccco4)c(=N)c32)cc1 (stereo unspecified)	23.9%	u	10.4%	u	8.7%	50.1µM*
CCn1nc(C)c(/C=C2\CCCC3=C2OC(N)=C(C#N)C3c2c(C)nn(CC)c2C)c1C (stereo unspecified)	x	x	15.2%	50.1µM*	3.1%	-8.0%
O=C1CC(N(O)C2CC(=O)N(Cc3ccccc3)C2=O)C(=O)N1Cc1ccccc1 (stereo unspecified)	-24.9%	-23.6%[57.1 µM]	44.7µM*	x	-1.1%	2.5%
CCOc1ccc(CNC(=O)c2nn(-c3ccc(OC)cc3)c(=O)c3c2c2ccccc2n3C)cc1	40.9%	-6.0%	x	5.4%[59 µM]	0.0%	x
Cc1ccc(C)c(S(=O)(=O)N2CCN(C(=O)/C=C/c3ccco3)CC2)c1	u	44.7µM*	x	-21.2%[12.7 µM]	-1.5%	u
C=CC[C@H](CC(=O)OC(C)(C)C)C(=O)OC[C@H]1CCCN1C(=O)[C@@H](CC=C)CC(=O)N(CCO)Cc1ccccc1	60.2%	-13.6%	x	x	1.3%	x
O=S(=O)(Nc1ccc(N2CCCCC2)cc1)c1ccc(F)cc1	u	u	-0.3%	x	2.6%	79.4µM*
CCCC1=Nc2cc(C(=O)NCCc3ccccc3)ccc2Sc2ccc(C)cc21	32.4%	-6.8%	x	-13.1%[59 µM]	0.0%	2.4%
CN(C)CC(=O)Nc1ccc(S(N)(=O)=O)cc1	-4.0%	14.1µM*	4.0%	23.9%	2.3%	-2.0%
O=C1N[C@@H](Cc2c[nH]c3ccccc23)COC(=O)[C@@H](Cc2ccc(F)cc2)CC/C=C/C[C@@H]1CC(=O)N(CCO)Cc1ccccc1	9.4%	u	x	x	3.6%	x
O=C(NC(=S)Nc1ccccc1N1CCCC1)c1ccco1	u	u	31.6µM*	x	12.3%	39.8µM*
COc1ccc(S(=O)(=O)N2CCC(C(=O)Nc3cc(Cl)ccc3N3CCOCC3)CC2)cc1OC	23.5%	-16.7%	x	-26.8%	x	2.7%
O=C(NCc1ccccc1)N1CCN(c2ccc(F)cc2)CC1	u	-31.3%[11.4 µM]	-2.7%	0.0%[59 µM]	2.6%	-1.0%
O/N=C1\CCCc2c1nc(-c1ccccc1F)n2O	-2.4%	31.6µM*	u	22.4µM*	9.0%	50.1µM*
Cc1cc(C)cc(Oc2c(C(F)(F)F)oc3c(CN4CCCC(C)C4)c(O)ccc3c2=O)c1 (stereo unspecified)	33.0%	-3.1%	x	0.0%[59 µM]	-2.1%	0.2%
CC[C@@H](C(=O)[C@@H](C)[C@@H](O)[C@H](C)CCc1ccc(C)c(O)c1C(=O)O)C1O[C@](CC)(C2CC[C@](O)(CC)[C@H](C)O2)C[C@@H]1C (stereo partly specified)	x	x	0.5%	x	9.5%	x
COc1ccc([N+](=O)[O-])cc1NC(=O)CC1SC(=Nc2cccc(C)c2C)N(/N=C/c2cccc(OC)c2OC)C1=O (stereo unspecified)	-14.3%	-29.0%	16.7%	35.5µM*	7.2%	-22.3%
NC(=O)c1c(NC(=O)C2CCCO2)sc2c1CCCCC2 (stereo unspecified)	u	u	-82.5%	3.55µM*	-13.0%	-29.7%
Cc1onc(-c2c(F)cccc2Cl)c1C(=O)N1CCSCC1	45.0%	7.0%	9.3%	50.1µM*	4.1%	-10.7%
SMILES	HP1b chromo inh	JMJD2A Tudor	Sfp PPTase inh	G9a block	TDP1 block	BAZ2B inh
COc1cccc(CC(=O)N2CCc3nc(-c4ccc(OC)cc4C)c4c(c3C2)CO[C@@H](c2ccccc2)C4)c1	x	x	-11.5%	x	7.7%[12.3 µM]	x
CCCCCOc1ccc(N2C(=O)CC(N(O)c3ccccc3)C2=O)cc1 (stereo unspecified)	17.8%	-19.1%	-3.8%	50.1µM*	8.3%	-1.6%
O=C(C1=C[C@H](C2CCCCC2)C[C@H](OCc2ccc(CO)cc2)O1)N1CCN(Cc2ccc3c(c2)OCO3)CC1	-16.4%	u	-3.2%	u	6.4%	u
O=[N+]([O-])c1ccc(S(=O)(=O)N/N=C/c2ccc3c(c2)OCO3)cc1	27.4%	-13.8%	0.2%	50.1µM*	8.2%[56.1 µM]	u
Cc1onc(-c2ccccc2Cl)c1C(=O)NC1C(=O)N2C1SC(C)(C)C2C(=O)O (stereo unspecified)	x	x	-1.0%	-3.2%[2.33 µM]	-7.7%	x
COc1cc(C)c(CN2CCC(n3nccc3NC(=O)C3CC3)CC2)cc1C	26.8%	-2.2%	21.3%	20.2%	1.5%	-14.2%
Nc1nc(SCc2ccccc2)ns1	u	79.4µM*	u	3.98µM*	2.2%	4.9%
O=S(=O)(Nc1cccc(C(F)(F)F)c1)c1ccc(-c2cnc(C3CC3)o2)cc1	24.2%	-20.5%	x	-3.6%[59 µM]	1.2%	-7.6%
COc1ccccc1OCCOCCOc1c(C)cc(C)cc1Br	277.6%	85.9%	-1.2%	48.9%[59 µM]	-11.0%	137.4%
Cc1ccc(C)c(S(=O)(=O)c2nnn3c2nc(NC2CCCCC2)c2sccc23)c1	-10.7%	-27.8%	x	-9.0%[59 µM]	2.6%	-21.8%
Cc1cccnc1NC(=S)Nc1ccc(Cl)c(Cl)c1	28.3%	-13.0%	14.1µM*	-49.0%	-1.2%	-34.5%
Clc1ccc(OCc2nnc(SCCN3CCCCC3)n2Cc2ccco2)cc1	13.0%	u	25.1µM*	u	11.9%	89.1µM*
Cc1cnc(C(=O)Nc2ccc(C)c(S(=O)(=O)N(C)C)c2)cn1	-2.5%	50.1µM*	5.2%	23.3%[59 µM]	5.6%	15.9%
COc1cc(-c2nc(-c3ccccc3)c(-c3cccs3)[nH]2)cc(OC)c1O	u	44.7µM*	1.3%	-6.4%[12.7 µM]	9.8%	50.1µM*
CNc1ncncc1-c1ccccc1OC	x	x	-8.8%	x	28.2µM*	x
O=C(NCCc1ccc(C(F)(F)F)cc1)C1CC(=O)N(Cc2ccccc2)C1 (stereo unspecified)	49.6%	-0.7%	x	7.4%[12.7 µM]	-0.4%	-2.9%
c1ccc(OCCN2CCN(C(c3ccccc3)c3ccccc3)CC2)cc1	15.9%	-33.2%	-5.1%	x	x	-14.0%
